From the supplement of paper PMC11732987, “Enantioselective OTUD7B fragment discovery through chemoproteomics screening and high-throughput optimisation” (Communications Chemistry, 2025)

Experiments:
Test in all cases: log2 ratio of Biotin-Ahx-Ub-VS probe labelling (fragment/DMSO); higher = less target engagement (more negative = stronger competition), active = hit call of the paper (q ≤ 0.05, log2 ratio ≤ -1)
Details in all cases: compound concentration: 200 uM; treatment time: 3 h
ALG13 = target: T1, ALG13 (UniProt Q9NP73)
T1 sequence (whole entry): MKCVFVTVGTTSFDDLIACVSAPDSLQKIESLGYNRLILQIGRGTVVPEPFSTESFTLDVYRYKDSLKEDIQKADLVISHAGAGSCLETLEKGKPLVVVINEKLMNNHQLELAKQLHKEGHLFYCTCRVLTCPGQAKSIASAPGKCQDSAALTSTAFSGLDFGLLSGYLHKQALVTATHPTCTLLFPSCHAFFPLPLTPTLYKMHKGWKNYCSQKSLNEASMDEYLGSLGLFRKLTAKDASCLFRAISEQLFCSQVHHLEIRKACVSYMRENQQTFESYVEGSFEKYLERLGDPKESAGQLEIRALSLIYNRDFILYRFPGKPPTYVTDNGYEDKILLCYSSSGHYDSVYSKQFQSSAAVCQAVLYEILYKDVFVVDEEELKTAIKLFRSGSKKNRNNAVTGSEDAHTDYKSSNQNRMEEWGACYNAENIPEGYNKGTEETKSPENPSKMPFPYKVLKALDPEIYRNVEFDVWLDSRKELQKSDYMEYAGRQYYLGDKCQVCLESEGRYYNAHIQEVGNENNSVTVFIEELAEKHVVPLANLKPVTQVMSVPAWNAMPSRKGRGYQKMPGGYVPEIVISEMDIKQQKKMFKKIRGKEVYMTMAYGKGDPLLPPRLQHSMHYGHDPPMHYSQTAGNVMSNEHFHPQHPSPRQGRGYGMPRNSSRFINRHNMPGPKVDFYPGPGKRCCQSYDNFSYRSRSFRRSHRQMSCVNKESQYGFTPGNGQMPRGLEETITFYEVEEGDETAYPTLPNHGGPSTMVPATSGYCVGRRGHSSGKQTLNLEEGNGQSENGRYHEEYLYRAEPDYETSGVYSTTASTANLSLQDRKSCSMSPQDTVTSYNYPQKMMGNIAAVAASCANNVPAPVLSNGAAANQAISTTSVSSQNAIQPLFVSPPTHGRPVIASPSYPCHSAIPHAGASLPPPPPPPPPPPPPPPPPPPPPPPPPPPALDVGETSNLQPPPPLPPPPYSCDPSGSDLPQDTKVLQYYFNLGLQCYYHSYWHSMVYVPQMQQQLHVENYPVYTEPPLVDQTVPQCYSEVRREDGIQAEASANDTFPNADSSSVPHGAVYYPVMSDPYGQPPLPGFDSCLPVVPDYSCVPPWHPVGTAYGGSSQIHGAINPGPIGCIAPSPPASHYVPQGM
Outline: (§1)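 Fragment (200 µM) or vehicle was incubated for 3 h with triplicate HEK293T lysate samples of 495 µg, which were then treated with Biotin-Ahx-Ub-VS at 0.5 µM final for 1 h. Labelled DUBs were enriched on NeutrAvidin, digested with LysC and trypsin, and analysed by diaPASEF LC-MS/MS. Values are average log2 fragment/vehicle ratios from an unpaired t-test on global-median-normalised Spectronaut label-free quantities, using proteins with ≥2 unique peptides.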

ATXN3 = ATXN3 (UniProt P54252)
Outline: as §1

BAP1 = target: T2, BAP1 (UniProt Q92560)
T2 sequence (whole entry): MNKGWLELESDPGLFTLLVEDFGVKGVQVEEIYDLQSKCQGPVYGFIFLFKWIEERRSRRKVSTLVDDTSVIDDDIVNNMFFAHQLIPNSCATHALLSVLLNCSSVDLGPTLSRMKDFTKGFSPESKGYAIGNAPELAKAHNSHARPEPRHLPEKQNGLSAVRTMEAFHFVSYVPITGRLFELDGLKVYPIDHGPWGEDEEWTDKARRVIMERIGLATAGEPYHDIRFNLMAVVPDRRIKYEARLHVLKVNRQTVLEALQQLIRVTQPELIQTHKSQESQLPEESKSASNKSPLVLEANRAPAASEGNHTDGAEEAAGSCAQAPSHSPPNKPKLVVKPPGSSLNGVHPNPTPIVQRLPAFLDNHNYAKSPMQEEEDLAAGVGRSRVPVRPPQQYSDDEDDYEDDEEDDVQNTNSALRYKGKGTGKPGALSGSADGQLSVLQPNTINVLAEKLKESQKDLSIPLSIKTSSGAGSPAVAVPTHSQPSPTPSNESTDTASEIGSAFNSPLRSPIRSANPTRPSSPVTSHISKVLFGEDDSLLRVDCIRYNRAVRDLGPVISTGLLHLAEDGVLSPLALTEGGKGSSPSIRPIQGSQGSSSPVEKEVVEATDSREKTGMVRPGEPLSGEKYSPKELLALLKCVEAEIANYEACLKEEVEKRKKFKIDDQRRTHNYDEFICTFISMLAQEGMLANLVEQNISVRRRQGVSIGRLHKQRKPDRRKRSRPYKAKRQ
Outline: as §1

EIF3F = EIF3F (UniProt O00303)
Outline: as §1

EIF3H = EIF3H (UniProt O15372)
Outline: as §1

FAM105A = target: T3, FAM105A (UniProt Q9NUU6)
T3 sequence (whole entry): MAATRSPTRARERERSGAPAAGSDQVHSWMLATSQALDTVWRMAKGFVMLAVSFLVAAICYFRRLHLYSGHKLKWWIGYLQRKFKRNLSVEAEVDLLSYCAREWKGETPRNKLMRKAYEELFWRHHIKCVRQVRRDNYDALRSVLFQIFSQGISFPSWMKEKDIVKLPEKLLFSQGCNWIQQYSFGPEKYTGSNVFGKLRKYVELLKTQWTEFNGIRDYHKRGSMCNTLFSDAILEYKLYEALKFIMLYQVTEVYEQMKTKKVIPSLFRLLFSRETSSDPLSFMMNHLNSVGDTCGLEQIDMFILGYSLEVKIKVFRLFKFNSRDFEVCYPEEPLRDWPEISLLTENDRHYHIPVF
Outline: as §1

OTUB1 = OTUB1 (UniProt Q96FW1)
Outline: as §1

OTUD4 = target: T4, OTUD4 (UniProt Q01804)
T4 sequence (whole entry): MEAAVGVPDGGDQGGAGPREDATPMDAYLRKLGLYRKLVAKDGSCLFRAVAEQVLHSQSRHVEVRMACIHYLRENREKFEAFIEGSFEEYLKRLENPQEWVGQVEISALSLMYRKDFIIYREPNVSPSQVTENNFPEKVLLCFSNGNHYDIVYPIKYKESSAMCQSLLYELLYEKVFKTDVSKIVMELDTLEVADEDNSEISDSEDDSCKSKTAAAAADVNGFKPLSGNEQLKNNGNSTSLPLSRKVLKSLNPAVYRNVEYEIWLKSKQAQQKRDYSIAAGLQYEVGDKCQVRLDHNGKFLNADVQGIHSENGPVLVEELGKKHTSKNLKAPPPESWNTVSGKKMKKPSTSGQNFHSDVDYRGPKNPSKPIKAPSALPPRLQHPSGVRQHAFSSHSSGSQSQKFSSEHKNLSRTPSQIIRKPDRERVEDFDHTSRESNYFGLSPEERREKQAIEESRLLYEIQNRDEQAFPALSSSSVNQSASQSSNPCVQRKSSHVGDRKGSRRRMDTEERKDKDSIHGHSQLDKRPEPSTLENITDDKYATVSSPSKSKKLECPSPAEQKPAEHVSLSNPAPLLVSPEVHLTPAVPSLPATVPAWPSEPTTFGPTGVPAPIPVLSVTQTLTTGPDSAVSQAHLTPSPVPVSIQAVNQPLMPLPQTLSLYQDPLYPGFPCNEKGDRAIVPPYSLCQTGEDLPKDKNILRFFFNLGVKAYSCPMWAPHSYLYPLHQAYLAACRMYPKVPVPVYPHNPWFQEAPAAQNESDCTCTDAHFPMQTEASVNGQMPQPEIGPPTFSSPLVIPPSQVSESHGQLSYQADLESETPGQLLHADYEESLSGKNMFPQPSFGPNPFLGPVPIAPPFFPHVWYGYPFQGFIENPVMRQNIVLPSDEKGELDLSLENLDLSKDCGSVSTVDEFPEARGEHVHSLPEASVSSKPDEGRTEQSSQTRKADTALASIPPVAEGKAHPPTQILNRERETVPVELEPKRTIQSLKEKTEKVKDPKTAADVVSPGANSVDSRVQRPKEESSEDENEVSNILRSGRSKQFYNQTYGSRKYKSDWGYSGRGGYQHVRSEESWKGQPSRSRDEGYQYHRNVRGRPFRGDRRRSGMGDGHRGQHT
Outline: as §1

OTUD5 = target: T5, OTUD5 (UniProt Q96G74)
T5 sequence (whole entry): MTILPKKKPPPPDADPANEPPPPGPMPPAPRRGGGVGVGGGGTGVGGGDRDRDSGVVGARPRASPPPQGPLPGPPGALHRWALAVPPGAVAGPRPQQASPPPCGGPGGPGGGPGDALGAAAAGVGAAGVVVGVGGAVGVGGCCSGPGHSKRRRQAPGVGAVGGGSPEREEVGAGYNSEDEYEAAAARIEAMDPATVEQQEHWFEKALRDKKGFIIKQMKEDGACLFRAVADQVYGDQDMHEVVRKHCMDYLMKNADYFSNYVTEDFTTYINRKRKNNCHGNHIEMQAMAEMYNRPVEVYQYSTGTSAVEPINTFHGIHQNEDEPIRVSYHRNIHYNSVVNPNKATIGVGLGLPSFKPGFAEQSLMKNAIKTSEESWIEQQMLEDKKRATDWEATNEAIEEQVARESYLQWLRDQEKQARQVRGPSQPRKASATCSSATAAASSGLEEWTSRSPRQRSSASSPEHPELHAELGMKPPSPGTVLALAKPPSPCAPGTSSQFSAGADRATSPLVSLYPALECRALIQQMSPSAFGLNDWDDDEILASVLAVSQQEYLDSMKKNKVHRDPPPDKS
Outline: as §1

Measured: log2 ratio of Biotin-Ahx-Ub-VS probe labelling

Chain of EIF3F (O00303 whole entry): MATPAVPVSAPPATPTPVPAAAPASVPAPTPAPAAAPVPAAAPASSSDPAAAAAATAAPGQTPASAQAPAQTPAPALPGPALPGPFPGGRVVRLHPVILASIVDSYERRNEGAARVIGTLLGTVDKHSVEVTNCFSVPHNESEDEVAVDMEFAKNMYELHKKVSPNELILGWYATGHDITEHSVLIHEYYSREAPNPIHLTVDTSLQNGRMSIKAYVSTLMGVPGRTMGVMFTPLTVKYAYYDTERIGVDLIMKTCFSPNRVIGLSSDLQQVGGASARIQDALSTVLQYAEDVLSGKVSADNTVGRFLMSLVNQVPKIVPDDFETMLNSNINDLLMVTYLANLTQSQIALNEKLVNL
Chain of ATXN3 (P54252 whole entry): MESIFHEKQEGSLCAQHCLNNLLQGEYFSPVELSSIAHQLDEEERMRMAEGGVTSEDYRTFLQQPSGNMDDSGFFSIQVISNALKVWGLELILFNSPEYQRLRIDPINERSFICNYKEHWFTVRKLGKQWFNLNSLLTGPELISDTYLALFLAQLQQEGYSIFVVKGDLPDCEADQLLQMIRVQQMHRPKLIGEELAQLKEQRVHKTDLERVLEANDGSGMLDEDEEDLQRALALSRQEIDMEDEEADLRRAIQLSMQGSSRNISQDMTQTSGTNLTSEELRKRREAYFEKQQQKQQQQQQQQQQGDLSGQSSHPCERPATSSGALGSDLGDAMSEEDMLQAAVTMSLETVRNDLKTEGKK
Chain of EIF3H (O15372 whole entry): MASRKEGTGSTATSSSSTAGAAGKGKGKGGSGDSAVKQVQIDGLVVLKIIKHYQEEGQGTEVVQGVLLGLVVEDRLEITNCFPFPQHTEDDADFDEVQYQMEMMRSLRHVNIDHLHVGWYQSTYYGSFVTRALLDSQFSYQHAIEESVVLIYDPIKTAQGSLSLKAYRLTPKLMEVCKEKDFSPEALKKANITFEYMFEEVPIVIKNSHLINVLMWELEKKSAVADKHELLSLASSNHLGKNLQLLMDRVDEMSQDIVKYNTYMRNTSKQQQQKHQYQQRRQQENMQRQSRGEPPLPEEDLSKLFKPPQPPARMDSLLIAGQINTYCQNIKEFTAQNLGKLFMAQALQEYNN
Chain of OTUB1 (Q96FW1 whole entry): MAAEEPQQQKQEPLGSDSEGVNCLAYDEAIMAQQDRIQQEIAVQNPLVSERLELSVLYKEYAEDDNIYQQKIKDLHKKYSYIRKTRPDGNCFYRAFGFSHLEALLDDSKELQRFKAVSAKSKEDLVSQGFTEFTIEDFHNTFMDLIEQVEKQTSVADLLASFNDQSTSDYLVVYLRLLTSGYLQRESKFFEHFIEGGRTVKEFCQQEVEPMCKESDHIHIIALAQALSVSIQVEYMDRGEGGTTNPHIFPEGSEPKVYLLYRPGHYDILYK

C[C@H]1CN(C(=O)CCl)CCN1C(=O)c1cnn(C)c1.Cl
inactive: ALG13 0.134 | ATXN3 -0.631 | BAP1 -0.356 | EIF3F 0.132 | EIF3H 0.0411 | FAM105A 0.375 | OTUB1 -0.204 | OTUD4 -0.236 | OTUD5 -0.326
